For 44 compounds, cytotoxicity call results are on record in the antibiotic and cytotoxicity screens of Wong et al. (2023).

Hit rate of the full screen: of about 39,000 compounds, about 3,300 (8.5%) were called active. For the sample, actives were picked, then their nearest neighbours and some compounds at random.

The test has as its system HepG2. Kind of test: cytotoxicity call (relative viability < 0.9). The settings on record: 10 µM.
Take `C[C@H]1CN([C@@H](C)CO)C(=O)c2cccc(NS(=O)(=O)c3ccc(Cl)cc3)c2O[C@H]1CN(C)Cc1ccc(C(=O)Nc2ccccc2N)cc1`: the cytotoxicity call is “inactive”.
With `COc1ccc(S(=O)(=O)Nc2ccc3c(c2)C(=O)N([C@H](C)CO)C[C@H](C)[C@H](CN(C)Cc2ccc(Cl)c(Cl)c2)OCCCC[C@H](C)O3)cc1`, the cytotoxicity call is “inactive”.
Consider `C[C@H]1CN([C@@H](C)CO)C(=O)c2cccc(NC(=O)c3ccncc3)c2O[C@H]1CN(C)S(=O)(=O)c1ccccc1`, for which the cytotoxicity call is “inactive”.
For `O=C1c2ccccc2[C@@]2(Cc3ccccc3N(CC(F)(F)F)C2=O)[C@H](c2ccc(CO)cc2)N1Cc1ccccc1`, the cytotoxicity call is “inactive”.
As for `C[C@@H]1CCCCO[C@@H](CN(C)CC2CCCCC2)[C@@H](C)CN([C@H](C)CO)C(=O)c2cc(NC(=O)Cc3ccccc3)ccc2O1`, the cytotoxicity call was “inactive”.
As for `C[C@@H]1CN([C@H](C)CO)C(=O)CCCn2cc(nn2)CO[C@@H]1CN(C)C(=O)Nc1cccc(Oc2ccccn2)c1`, the entry is “inactive”; as for `NC(Cn1ccc(=O)c(O)c1)C(=O)O` (centres undefined), “active”; as for `CC/1=C(CCC(=O)O)/C/2=C/c3[nH]c(c(c3CCC(=O)O)C)/C=C/3\N=C(/C=C/4\N=C(\C=C1/N2)C(=C4C)C=C)C(=C3C)C=C`, “active”.
`C[C@@H]1CCCCO[C@H](CN(C)Cc2ccc3c(c2)OCO3)[C@@H](C)CN([C@@H](C)CO)C(=O)c2cc(NS(=O)(=O)c3ccc(F)cc3)ccc2O1`: the cytotoxicity call was “active”.
For the compound `CCCN(C)C[C@H]1OCCCC[C@@H](C)Oc2ccc(NC(=O)c3ccccc3)cc2C(=O)N([C@H](C)CO)C[C@H]1C`, the cytotoxicity call is “inactive”.
As for `C[C@H](CO)N1C[C@H](C)[C@@H](CN(C)C(=O)Nc2ccccc2)OCCCC[C@H](C)Oc2ccc(NS(=O)(=O)c3ccc(F)cc3)cc2C1=O`, the cytotoxicity call is “inactive”.
For the compound `Cc1ccc(S(=O)(=O)Nc2cccc3c2O[C@@H](CN(C)S(=O)(=O)c2ccc(F)cc2)[C@@H](C)CN([C@H](C)CO)C3=O)cc1`, the cytotoxicity call is “inactive”.
Take `C[C@H](CO)N1C[C@H](C)[C@H](CN(C)Cc2ccc(C(=O)Nc3ccccc3N)cc2)Oc2ccc(NS(=O)(=O)c3cn(C)cn3)cc2C1=O`: the cytotoxicity call was “inactive”.
In the case of `COc1ccc(S(=O)(=O)N2C[C@H](O)COC[C@@H]3O[C@H](CC(=O)NCc4ccc(Cl)c(Cl)c4)CC[C@H]32)cc1`, the cytotoxicity call was “inactive”.
For the compound `CO[C@@H]1CN(C)C(=O)c2cc(NS(=O)(=O)c3ccccc3)ccc2OC[C@H](C)N(C(=O)NC(C)C)C[C@H]1C`, the cytotoxicity call is “inactive”.
With `C[C@H](CO)N1C[C@H](C)[C@H](CN(C)C(=O)Nc2ccc(F)cc2)OCCCC[C@H](C)Oc2ccc(NC(=O)C3CCC3)cc2C1=O`, the cytotoxicity call is “inactive”.
Take `CO[C@@H]1CN(C)C(=O)c2ccc(NC(=O)c3ccccc3)cc2OC[C@H](C)N(C(=O)CN(C)C)C[C@@H]1C`: the cytotoxicity call was “inactive”.
As for `O=C(N/N=C/[C@H](O)[C@H](O)[C@@H](O)[C@@H](O)CO)c1ccccn1`, the cytotoxicity call is “inactive”.
As for `COc1ccc([Si](C)(C)[C@@H]2[C@@H](CC(=O)N3CCC[C@H]3CO)O[C@]3(C(=O)N(Cc4ccc(N5C(=O)c6cccc7cccc5c67)cc4)c4ccccc43)[C@H]2C)cc1`, the cytotoxicity call is “inactive”.
As for `C[C@@H]1CN([C@H](C)CO)C(=O)c2cc(NC(=O)Nc3ccc(C(F)(F)F)cc3)ccc2O[C@@H](C)CCCCO[C@H]1CN(C)Cc1ccccc1`, the cytotoxicity call was “active”.
With `C[C@H](CO)N1C[C@H](C)[C@H](CN(C)Cc2ccc(-c3ccccc3)cc2)Oc2ccc(NC(=O)Cc3cn(C)c4ccccc34)cc2C1=O`, the cytotoxicity call is “active”.
Turning to `C[C@@H]1CN([C@@H](C)CO)C(=O)Cc2cc(NC(=O)Nc3cccc4ccccc34)ccc2O[C@@H]1CN(C)C(=O)NC1CCCCC1`, the cytotoxicity call was “active”.
`COc1ccc(CNC(=O)C[C@@H]2C[C@@H]3c4cc(NS(=O)(=O)c5ccc(F)cc5)ccc4O[C@@H]3[C@@H](CO)O2)cc1`: the cytotoxicity call was “inactive”.
With `COc1ccc(COCC23Oc4ccccc4[C@H]([C@H]2CO)n2c(c4c(c(C(C)=O)c2=O)C(=O)N(C)C4=O)N3C)cc1`, the cytotoxicity call was “inactive”.
Take `COCCN(C)C(=O)c1ccc2nnc([C@H]3CN(S(C)(=O)=O)CCN3C)n2c1`: the cytotoxicity call was “inactive”.
Consider `CN1CCN(C(=O)C[C@@H]2CC[C@H]3[C@@H](COc4ccc(NC(=O)c5cccs5)cc4C(=O)N3C)O2)CC1`, for which the cytotoxicity call was “inactive”.
For the compound `COc1ccc(S(=O)(=O)N(C)C[C@@H]2Oc3c(NC(=O)Nc4c(C)noc4C)cccc3C(=O)N([C@H](C)CO)C[C@H]2C)cc1`, the cytotoxicity call is “inactive”.
In the case of `Cc1ccc(S(=O)(=O)N(C)C[C@H]2Oc3ccc(NS(=O)(=O)c4cccs4)cc3C(=O)N([C@H](C)CO)C[C@@H]2C)cc1`, the cytotoxicity call was “inactive”.
As to `C[C@H]1CN([C@@H](C)CO)C(=O)Cc2cc(NC(=O)Cc3cn(C)c4ccccc34)ccc2O[C@H]1CN(C)Cc1ccc(Oc2ccccc2)cc1`, the cytotoxicity call is “active”.
For `C[C@H]1CN([C@@H](C)CO)C(=O)c2cc(NS(=O)(=O)c3ccccc3)ccc2O[C@@H]1CN(C)C(=O)Nc1cccc2ccccc12`, the cytotoxicity call is “inactive”.
Regarding `COc1ccc(NC(=O)Nc2cccc3c2O[C@@H](CN(C)Cc2ccc(C(F)(F)F)cc2)[C@@H](C)CN([C@H](C)CO)C3=O)cc1`, the cytotoxicity call was “inactive”.
On to `C[C@H](CO)N1C[C@H](C)[C@@H](CN(C)Cc2ccc(-c3ccccc3)cc2)Oc2ccc(NS(=O)(=O)c3ccccc3)cc2C1=O`, for which the cytotoxicity call was “inactive”.
As for `C[C@@H]1CN([C@H](C)CO)C(=O)c2cccc(NC(=O)c3ccncc3)c2O[C@H]1CN(C)S(=O)(=O)c1cn(C)cn1`, the entry is “inactive”; as for `COc1ccc(S(=O)(=O)Nc2ccc3c(c2)C(=O)N([C@H](C)CO)C[C@H](C)[C@@H](CN(C)C(=O)Nc2c(C)noc2C)OCCCC[C@@H](C)O3)cc1`, “inactive”.
For the compound `CC(C)NC(=O)N(C)C[C@H]1OCCCC[C@H](C)Oc2ccc(NC(=O)Nc3ccc(C(F)(F)F)cc3)cc2C(=O)N([C@@H](C)CO)C[C@H]1C`, the cytotoxicity call is “inactive”.
For `Cc1ccc(S(=O)(=O)Nc2ccc3c(c2)CC(=O)N([C@H](C)CO)C[C@@H](C)[C@H](CN(C)Cc2ccc(C(F)(F)F)cc2)O3)cc1`, the cytotoxicity call is “inactive”.
Next, `COc1ccc(S(=O)(=O)N(C)C[C@H]2Oc3ccc(NS(=O)(=O)c4cn(C)cn4)cc3CC(=O)N([C@H](C)CO)C[C@H]2C)cc1`: “inactive”; `CN1CCN(C(=O)C[C@@H]2C=C[C@@H](NC(=O)Cc3ccccn3)[C@H](CO)O2)CC1`: “inactive”.
Turning to `COc1ccc(NC(=O)Nc2ccc3c(c2)C(=O)N([C@@H](C)CO)C[C@@H](C)[C@H](CN(C)Cc2ccccc2)OCCCC[C@@H](C)O3)cc1`, the cytotoxicity call is “inactive”.
As for `C[C@@H]1CN([C@H](C)CO)C(=O)c2cc(NC(=O)Nc3ccc(C(F)(F)F)cc3)ccc2O[C@@H](C)CCCCO[C@@H]1CN(C)Cc1ccc(Cl)c(Cl)c1`, the entry is “inactive”; as for `C[C@H]1CN([C@@H](C)CO)C(=O)Cc2cc(NC(=O)Nc3ccc(C(F)(F)F)cc3)ccc2O[C@H]1CN(C)Cc1ccc(-c2ccccc2)cc1`, “active”.
`C[C@@H]1CN([C@H](C)CO)C(=O)c2cc(NC(=O)C3CC3)ccc2O[C@H]1CN(C)Cc1ccc(Oc2ccccc2)cc1`: the cytotoxicity call was “inactive”.
Next, `CO[C@@H](CN(C)C(=O)c1ccccc1F)[C@H](C)CN([C@@H](C)CO)S(=O)(=O)c1ccc(Cl)cc1`: “inactive”; `COc1ccccc1[C@@H](NC(=O)C1CCN(CCn2cnc3c2c(=O)n(C)c(=O)n3C)CC1)c1ccccn1`: “inactive”.
